tested on: LXRb:RXRa (NR concentration 270 nM, RXRa partner concentration 90 nM); assay: PBM binding z-score (relative to random genomic background probes); higher = stronger binding; sequences stand for … in GC…GCGATTGACAGCGTAGAATGAAGG
Procedure, shortened: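 Probes were double-stranded and carried 34-nt variable regions with direct-repeat seeds, single-nucleotide variants, half-site ablations and random human genomic background sequences, printed on custom Agilent 4×180K protein-binding microarrays. Arrays were incubated 1 h with ligand-free nuclear receptor dimers in PBS pH 7.4, 2% milk, 0.02% Triton X-100, 1 mM DTT, 0.2 mg/mL BSA and 0.4 mg/ml salmon testes DNA. Antibodies against each partner (one per run) detected binding, and scanned fluorescence was regression-normalized. Binding z-scores use the random background probes as reference.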

| Sequence | PBM binding z-score |
| --- | --- |
| TAGCCTAGGTCATGGGCCAGTAGACCACGCGAAC | 2.2 |
| ATCGAAAGGTCGAGGTGATTATAGAGAAAGGGAA | 2.64 |
| CTCGAAAGGTCGGTAGAGGTGAGTATACGGATAA | 1.32 |
| CCTAGTAGGCCAGGGTCACTCAAGCATTTCGCTT | 2.01 |
| CCTTACGGGTCACTCCAGGCTATAGCATCGGAGT | 2.91 |
| CGAACTAGGTCAAGGTCAGTGAATCTCCGCACGC | 2.95 |
| AGAACGAGGGCACGCTGAGTTCATAGCAGAGTAG | 1.45 |
| GCCACTGGGGCATCAGCAGGTTACCATAACTTAA | 0.103 |
| ACTAGTTGGTCAGCTGAGATCACACACAATTCGG | 0.118 |
| ATTTACGGGTCAACGAGGTTATAGCACGCGTATA | 4.93 |
| TAGCCTAGGTCATTGGGCAAGTATAGTACGCATC | 2.16 |
| TCTCGGAGTACACGAAGGTCAGAGCTTTCCAGAG | 1.09 |
| AGAACGAGGGCACGGTGAGTTGATAGCAGAGTAG | 0.306 |
| TCAAGCAGGCCAGAGGGTCACTCAAGAGGTACGG | 1.22 |
| CAAACTAGGTCACAGAGGCCAAAGTCCGTGCGTA | 2.66 |
| CGTCAAAGTACAACTAAGGTAACGTAAAGCACGC | 0.219 |
| TCTTGTAGATCAAGCAGGTTAAGAAAGCCTGAGT | 0.385 |
| TCATATAGGTAATACAGGTAAAAGTCGGCATCTA | 0.915 |
| AATACAGGGTCACTAGGCCAGAATAGGTACGAAT | 4.11 |
| CGAACTAGGTCATTGACAGGAGAGTGAATAGTAA | 1.64 |

| Sequence | PBM binding z-score |
| --- | --- |
| ATATGTAGGTTGTCGGGTCATTCAGTTTGCGCAT | 2.65 |
| TAGCCTGGGTCATGGGCCAGTATACCACGCGAAC | 2.04 |
| CGTCCAAGGTCAAGGGTCAGTGAAGAGATGACGG | 5 |
| ATCGAAAGATCGACGAGGTGAGTATACACCGTTT | -0.346 |
| TCTTGTAGATCAAGCAGGTTAAGATAGCCTGAGT | 0.188 |
| GCTACTAGTTGAAAGGGCAACCGAATGATTCTCG | 0.754 |
| TCCGACAGGTGAAGGTAACTCAGGTACGCAGTCG | 0.558 |
| ATGTGTAGGTTAGCTGGGGTCATTCAGACTAGGC | 4.92 |
| TATACAGGGTCAATGGCCAGAGTACGAATGTCGA | 3.89 |
| CGTCAAAGTTCAATGTAACGTAACAGAAAGCAGC | 3.5 |
| ATATGTAGGTTACATCCGGGTCGTTCAGGCTATG | 1.67 |
| CCCTACGGGTCACTGACAGGTTATAGCATTTGGA | 3.53 |
| AGTCAAAGTTCATCTAGGTAACGCAAGATATGCT | 3.61 |
| CGTCCAAGATCAATGCTAGGTCAGTGAAAGCATT | 0.371 |
| TAGCCTAGGTCATTCAGGAGCCAGTATAGAAAGC | 2.42 |
| CCTGCTAGGTCAATGTTCAGCTAAAGCAGCTCGC | 1.52 |
| TCCAGTAGGTTAGGGGCATTCAGAATGGCGTCGA | 1.19 |
| TCGCGGAGGACACGAAGGTCAGAGCTTTCCAGAG | 0.704 |
| CGAAGTAGGTCATCCAGGACAGTGAATACATTGA | 2.64 |

Source: the supplement of paper PMC6555819
